# Data taken from PubChem BioAssay (Tox21).
# Records with an inconclusive call do not appear. A call without a number means that no potency is given here. The source made the active and inactive calls. Calls come from the whole dose curve; as a rule, active = well fitted cell-killing curve with a large enough effect in the repeat runs; inconclusive = weak or mixed curves, or effect the other way; inactive = flat fitted curve, though single readings scatter.
# Test: qHTS assay to identify small molecule antagonists of the estrogen receptor alpha (ER-alpha) signaling pathway using the BG1 cell line in the presence of 0.1 nM 17-beta-estradiol - cell viability counter screen (AID 1259241); note: nearly all actives have a fitted effect of over 40% in size
# Settings: VM7Luc4E2 (BG1) viability, CellTiter-Fluor protease, 22 h, 0.1 nM estradiol agonist added; series mostly up to 92.4 µM
# How it was run: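 Live-cell protease activity (CellTiter-Fluor fluorescence, 30 min) was read in the same wells after VM7Luc4E2 cells had been exposed to compounds with 0.1 nM 17beta-estradiol for 22 hr at 37C.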
row,SMILES,outcome
1,CON(C)C(=O)Nc1ccc(Br)c(Cl)c1,inactive
2,CON(C)C(=O)Nc1ccc(Br)cc1,inactive
3,C#CC(C)(C)O,inactive
4,ClCCCCCCCl,inactive
5,CNC(=O)Oc1cc(C)c(N(C)C)c(C)c1,inactive
6,CCOC(=O)COc1ccc(Cl)cc1Cl,inactive
7,C[C@@H](N)[C@@H](O)c1ccccc1,inactive
8,CC(=NC#N)N(C)Cc1ccc(Cl)nc1,inactive
9,CCC(=O)OC1(c2ccccc2)CCN(C)CC1,inactive
10,BrCCc1ccccc1,inactive
11,CCC1(c2cccc(O)c2)CCCCN(C)C1 (stereo not given),inactive
12,CN1COCN(Cc2cnc(Cl)s2)/C1=N\[N+](=O)[O-],inactive
13,CCCCS(=O)(=O)Cl,inactive
14,O=C(O)CBr,inactive
15,CCCC(C)(COC(N)=O)COC(N)=O,inactive
16,COC1=CC(=O)O[C@@H](/C=C/c2ccccc2)C1,inactive
17,CC(Cl)(Cl)Cl,inactive

row,SMILES,outcome
1,C=CCN1CC[C@]23CCCC[C@H]2[C@H]1Cc1ccc(O)cc13,inactive
2,CCOC(=O)C(SP(=S)(OC)OC)c1ccccc1 (stereo not given),inactive
3,O=c1[nH]c2ccccc2o1,inactive
4,CC1=C2[C@H]3OC(=O)[C@@H](C)[C@@H]3CC[C@@]2(C)C=CC1=O,inactive
5,O=C(O)C(F)(F)C(F)(F)C(F)(F)C(F)(F)C(F)(F)C(F)(F)F,inactive
6,Cl/C=C/CCl,inactive
7,CC(C)C(C)(N)C#N (stereo not given),inactive
8,CCC(=O)c1ccc(Cl)cc1,inactive
9,CCN1CCCC1CNC(=O)C(O)(c1ccccc1)c1ccccc1 (stereo not given),inactive
10,C=CC(=O)OCCN(C)C,inactive
11,N#CC(Br)(Br)C(N)=O,inactive
12,O=[N+]([O-])c1cccc(CCl)c1,inactive
13,CC(C)c1ccc(O)cc1,inactive
14,CC(C)(C)C(=O)C(Cl)Cl,inactive
15,CCOC(=O)N(C)N=O,inactive
16,[P]#[In],inactive
17,c1ccc2c(c1)CCNC2,inactive

# Test: qHTS assay to identify small molecule antagonists of the androgen receptor (AR) signaling pathway using the MDA cell line in the presence of 0.5 nM R1881 - cell viability counter screen (AID 1259242); note: nearly all actives have a fitted effect of over 45% in size
# Settings: MDA-kb2 viability, CellTiter-Fluor protease fluorescence, 16 h; series mostly up to 92.4 µM
# How it was run: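 Fluorescence from CellTiter-Fluor, which reports protease activity of live cells, was read 30 min after reagent addition to MDA-kb2 cells that had been incubated 16 hr with compound and 0.5 nM R1881.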
row,SMILES,Potency
1,CON(C)C(=O)Nc1ccc(Br)c(Cl)c1,inactive
2,CON(C)C(=O)Nc1ccc(Br)cc1,inactive
3,C#CC(C)(C)O,inactive
4,ClCCCCCCCl,inactive
5,CNC(=O)Oc1cc(C)c(N(C)C)c(C)c1,inactive
6,CCOC(=O)COc1ccc(Cl)cc1Cl,inactive
7,C[C@@H](N)[C@@H](O)c1ccccc1,inactive
8,CC(=NC#N)N(C)Cc1ccc(Cl)nc1,inactive
9,CCC(=O)OC1(c2ccccc2)CCN(C)CC1,inactive
10,BrCCc1ccccc1,inactive
11,CCC1(c2cccc(O)c2)CCCCN(C)C1 (stereo not given),inactive
12,CN1COCN(Cc2cnc(Cl)s2)/C1=N\[N+](=O)[O-],inactive
13,CCCCS(=O)(=O)Cl,inactive
14,O=C(O)CBr,inactive
15,CCCC(C)(COC(N)=O)COC(N)=O,inactive
16,COC1=CC(=O)O[C@@H](/C=C/c2ccccc2)C1,inactive
17,CC(Cl)(Cl)Cl,inactive
18,C=CCN1CC[C@]23CCCC[C@H]2[C@H]1Cc1ccc(O)cc13,inactive

row,SMILES,Potency
1,Cn1c(N)nc2c3cccnc3ccc21,inactive
2,CCOC(=O)C(SP(=S)(OC)OC)c1ccccc1 (stereo not given),inactive
3,O=c1[nH]c2ccccc2o1,inactive
4,CC1=C2[C@H]3OC(=O)[C@@H](C)[C@@H]3CC[C@@]2(C)C=CC1=O,inactive
5,O=C(O)C(F)(F)C(F)(F)C(F)(F)C(F)(F)C(F)(F)C(F)(F)F,inactive
6,Cl/C=C/CCl,inactive
7,CC(C)C(C)(N)C#N (stereo not given),inactive
8,CCC(=O)c1ccc(Cl)cc1,inactive
9,CCN1CCCC1CNC(=O)C(O)(c1ccccc1)c1ccccc1 (stereo not given),inactive
10,C=CC(=O)OCCN(C)C,inactive
11,N#CC(Br)(Br)C(N)=O,inactive
12,O=[N+]([O-])c1cccc(CCl)c1,inactive
13,CC(C)c1ccc(O)cc1,inactive
14,CC(C)(C)C(=O)C(Cl)Cl,inactive
15,C=C(Cl)CSC(=S)N(CC)CC,inactive
16,CCOC(=O)N(C)N=O,inactive
17,[P]#[In],inactive
18,c1ccc2c(c1)CCNC2,inactive
